Measurements taken from PubChem BioAssay (NCI).
This is part of a sample that, as a whole, favours compounds with a hit. Of some 83,000 tested, about 20% had one in any assay.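 The test compound was applied at a single concentration to cells in 96-well plates for 48 hours, and percent growth was recorded.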 Values without a mark were called inactive. Activity calls are given as the source filed them. The calls were made as follows: active = growth percent below 10; inactive = the rest.

system: MDA-MB-468 breast; assay: NCI-60 one-dose screen, 48 h (100 = growth as untreated, 0 = no growth, -100 = all killed); settings: 10 µM unless noted

**Q.** How did the growth turn out when CCCNC(=O)Nc1ccc2cc3ccc(NC(=O)NCCC)cc3nc2c1 was run?
**A.** -52.4% (active)

**Q.** COc1cc(-c2nc3occn3c2-c2ccnc(NCCCNS(=O)(=O)c3ccc(O)cc3)n2)ccc1F was tested. Which growth did it give?
**A.** 91.4%

**Q.** How did the growth turn out when CSc1ccc(/C(=N/N=C(N)N)c2ccccc2)cc1 was run?
**A.** 44.8%

**Q.** How did the growth turn out when O=C(CN1C(=O)S/C(=C\C(Cl)=C\c2ccccc2)C1=O)NC1CCS(=O)(=O)C1 (stereo not given) was run?
**A.** 8.17% (active)

**Q.** COc1cc2c(c(OC)c1OC)-c1ccc(NCc3ccccc3)c(=O)cc1[C@@H](NC(C)=O)CC2 was tested. Which growth did it give?
**A.** 17.3%

**Q.** How did the growth turn out when CCCCN1C(=O)/C(=c2\sc3n(c2=O)C2C(NN=3)N(CC)C(=O)N2CC)c2ccccc21 (stereo not given) was run?
**A.** 1.69% (active)

**Q.** With CC(C)C/C(=N\NC(=O)c1ccncc1)c1cc(Cl)ccc1O as the compound, how does the growth read?
**A.** -1.67% (active)

**Q.** Which growth does the source give for O=C1c2cccnc2-c2nccc3c2c1nc1cc(Br)ccc13 here?
**A.** -54.6% (active)

**Q.** How did the growth turn out when Cc1ccc(C(=O)NCCNc2nccc(-c3c(-c4cccc(F)c4)nc4sccn34)n2)cc1 was run?
**A.** 38.7%

**Q.** With CC(=O)O[C@H]1CC[C@]2(C)[C@H]3CC=C4[C@@H]5CC(C)(C)CC[C@]5(C(=O)NCCNCCNCCN)CC[C@@]4(C)[C@]3(C)CC[C@H]2C1(C)C as the compound, how does the growth read?
**A.** -14.5% (active)

**Q.** Which growth does the source give for CCOC(=O)c1cc(C(=O)c2cc(OC)cc(OC)c2)n2ccc3ccccc3c12 here?
**A.** 74.5%

**Q.** How did the growth turn out when Cc1cc2c(-c3nc4ccccn4c3NC3CCCCC3)c(O)c(O)cc2c(O)c1-c1c(C)cc2c(-c3nc4ccccn4c3NC3CCCCC3)c(O)c(O)cc2c1O was run?
**A.** 13.9%

**Q.** Which growth does the source give for C[Se]C(=O)CC1=C2C=C(F)C=CC2/C(=C\c2ccc(S(C)=O)cc2)C1C (stereo not given) here?
**A.** -46.2% (active)

**Q.** How did the growth turn out when CC(c1ccccc1)N1CSc2nc3ncncc3n2C1 (stereo not given) was run?
**A.** -0.761% (active)

**Q.** With C#Cc1ccc(NC(=O)c2ccc(/C=C/C(=O)c3nccn3C)cc2)cc1 as the compound, how does the growth read?
**A.** -54.6% (active)

**Q.** With CCCCCCCCCCCCNC(=O)[C@H]1CSC(c2cc3ccccc3s2)N1 (stereo not given in full) as the compound, how does the growth read?
**A.** -57.9% (active)

**Q.** Which growth does the source give for CC(=O)c1c(O)c(C)c(O)c2c1OC1=CC(=O)/C(=C(/C)N)C(=O)C12C (stereo not given) here?
**A.** 74.6%

**Q.** With Nc1c(C(=O)c2ccc(Cl)cc2)sc(Nc2ccccc2)c1-c1nc2ccccc2s1 as the compound, how does the growth read?
**A.** 14.7%

**Q.** Which growth does the source give for C=C1C(=O)O[C@H]2[C@H]1CC/C(CNC(=O)/C=C/c1cc(OC)c(OC)c(OC)c1)=C\CC[C@@]1(C)O[C@@H]21 here?
**A.** -57.6% (active)

**Q.** For COc1ccc(-c2nc3c(c(C)nn3-c3ccc(F)cc3)c(=O)[nH]2)cc1, which growth is on record?
**A.** 88.9%

**Q.** How did the growth turn out when CNC(=O)c1cc(Oc2ccc3nc(NC(=O)Nc4ccc(Cl)c(C(F)(F)F)c4)sc3c2)ccn1 was run?
**A.** -5.09% (active)

**Q.** How did the growth turn out when CC(C)(C)OC(=O)N1CCC(O)[C@@H](O[Si](c2ccccc2)(c2ccccc2)C(C)(C)C)[C@H]1/C=C/c1ccccc1 (stereo not given in full) was run?
**A.** 15.2%

**Q.** How did the growth turn out when CC(C)(CC(=O)O)CC(=O)O was run?
**A.** 96.4%

**Q.** How did the growth turn out when Cn1c(/C=C(\C#N)c2ccccc2)nc2c(N3CCOCC3)nc(Cl)nc21 was run?
**A.** -47.9% (active)

**Q.** How did the growth turn out when O[C@H]1CO[C@H]2[C@@H]1OC[C@@H]2Oc1ccc(Nc2ccnc(Nc3ccc(O[C@H]4CO[C@H]5[C@@H]4OC[C@@H]5O)c(Cl)c3)n2)cc1Cl was run?
**A.** -7.19% (active)

**Q.** Which growth does the source give for CC(=C(c1ccc(OCCN(C)C)cc1)c1ccc(OCCN(C)C)cc1)c1ccc(Cl)cc1 here?
**A.** -81.1% (active)

**Q.** O=C(NNc1nc(Cl)nc(N2CCN(C(c3ccccc3)c3ccccc3)CC2)n1)c1ccccc1 was tested. Which growth did it give?
**A.** -47.2% (active)

**Q.** How did the growth turn out when Cn1c2c(cc(S(=O)(=O)c3ccccc3)c1=O)CCc1c-2cnn1-c1ccccc1Cl was run?
**A.** 91.9%

**Q.** With CCOC(=O)Nc1ccc2nc(-c3cscn3)[nH]c2c1 as the compound, how does the growth read?
**A.** -2.03% (active)

**Q.** Which growth does the source give for CN1CCN(C(=O)OCCOCCOC(=O)N2CCN(C)CC2)CC1 here?
**A.** 107%

**Q.** Which growth does the source give for Clc1ccc(C(Cn2ccnc2)OCc2ccsc2Cl)c(Cl)c1 (stereo not given) here?
**A.** 9.75% (active)

**Q.** For CCOc1cc(NC(=O)c2ccccc2)c(OCC)cc1N, which growth is on record?
**A.** 112%

**Q.** Which growth does the source give for CC(C)(C)C(=O)OCOP(=O)(OCOC(=O)C(C)(C)C)C1CCCN(OC(=O)c2ccccc2)C1=O (stereo not given) here?
**A.** 29.6%

**Q.** Which growth does the source give for COc1cc(-c2nc(NC(C)=O)sc2-c2ccnc(NCCNS(=O)(=O)c3ccccc3)n2)ccc1Cl here?
**A.** 20.8%

**Q.** Which growth does the source give for COC[C@]12CCC(C)(C)C[C@H]1C1=CC[C@@H]3[C@@]4(C)CCCNC(C)(C)[C@@H]4CC[C@@]3(C)[C@]1(C)CC2 here?
**A.** -82.1% (active)
